Legend:
Assay in all cases: log2 ratio of Biotin-Ahx-Ub-VS probe labelling (fragment/DMSO); higher = less target engagement (more negative = stronger competition), active = hit call of the paper (q ≤ 0.05, log2 ratio ≤ -1)
Details in all cases: compound concentration: 200 uM; treatment time: 3 h
USP19 = molecular target: T1, USP19 (UniProt O94966)
T1 sequence (whole entry): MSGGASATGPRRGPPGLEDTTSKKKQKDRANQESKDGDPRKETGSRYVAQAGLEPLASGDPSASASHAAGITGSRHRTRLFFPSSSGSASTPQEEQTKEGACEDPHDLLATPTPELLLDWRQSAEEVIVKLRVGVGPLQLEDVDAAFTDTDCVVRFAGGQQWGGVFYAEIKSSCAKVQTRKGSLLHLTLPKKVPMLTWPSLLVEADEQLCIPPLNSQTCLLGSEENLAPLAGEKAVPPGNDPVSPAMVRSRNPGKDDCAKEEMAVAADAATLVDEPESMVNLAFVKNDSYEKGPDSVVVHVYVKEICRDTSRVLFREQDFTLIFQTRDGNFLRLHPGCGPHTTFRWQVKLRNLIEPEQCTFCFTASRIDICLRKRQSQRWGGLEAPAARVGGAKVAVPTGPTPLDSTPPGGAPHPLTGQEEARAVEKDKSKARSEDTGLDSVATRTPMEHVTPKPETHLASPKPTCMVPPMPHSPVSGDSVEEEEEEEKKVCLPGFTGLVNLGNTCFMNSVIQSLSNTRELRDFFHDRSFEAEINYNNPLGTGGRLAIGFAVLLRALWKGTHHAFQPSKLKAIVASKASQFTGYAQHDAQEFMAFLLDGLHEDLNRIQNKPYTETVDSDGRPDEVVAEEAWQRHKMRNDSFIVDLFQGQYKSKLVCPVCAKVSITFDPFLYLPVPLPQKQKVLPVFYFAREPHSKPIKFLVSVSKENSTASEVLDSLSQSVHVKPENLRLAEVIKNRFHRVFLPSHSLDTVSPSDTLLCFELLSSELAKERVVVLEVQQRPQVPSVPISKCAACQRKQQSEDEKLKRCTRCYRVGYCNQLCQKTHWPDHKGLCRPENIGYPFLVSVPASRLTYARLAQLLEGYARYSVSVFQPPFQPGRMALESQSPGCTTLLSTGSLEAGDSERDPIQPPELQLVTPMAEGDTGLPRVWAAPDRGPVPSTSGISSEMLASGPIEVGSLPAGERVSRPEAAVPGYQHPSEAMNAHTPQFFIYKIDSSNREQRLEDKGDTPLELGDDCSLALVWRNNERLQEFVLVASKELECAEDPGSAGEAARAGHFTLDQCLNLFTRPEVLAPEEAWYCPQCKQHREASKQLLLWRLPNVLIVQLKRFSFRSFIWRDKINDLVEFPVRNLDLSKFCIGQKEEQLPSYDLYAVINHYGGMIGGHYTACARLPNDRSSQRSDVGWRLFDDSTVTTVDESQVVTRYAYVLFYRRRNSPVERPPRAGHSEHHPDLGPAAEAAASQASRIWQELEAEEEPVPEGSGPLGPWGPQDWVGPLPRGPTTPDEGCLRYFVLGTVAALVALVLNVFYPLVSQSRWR
Outline: (§1)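 Average log2 ratios of fragment over vehicle were obtained by unpaired t-test from global-median-normalised Spectronaut label-free quantities. Proteins with ≥2 unique peptides were included. HEK293T lysate (495 µg per sample) was treated in triplicate with fragment at 200 µM or vehicle for 3 h, then with Biotin-Ahx-Ub-VS at 0.5 µM final for 1 h, and labelled DUBs were NeutrAvidin-enriched and run by diaPASEF LC-MS/MS.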

USP22 = molecular target: T2, USP22 (UniProt Q9UPT9)
T2 sequence (whole entry): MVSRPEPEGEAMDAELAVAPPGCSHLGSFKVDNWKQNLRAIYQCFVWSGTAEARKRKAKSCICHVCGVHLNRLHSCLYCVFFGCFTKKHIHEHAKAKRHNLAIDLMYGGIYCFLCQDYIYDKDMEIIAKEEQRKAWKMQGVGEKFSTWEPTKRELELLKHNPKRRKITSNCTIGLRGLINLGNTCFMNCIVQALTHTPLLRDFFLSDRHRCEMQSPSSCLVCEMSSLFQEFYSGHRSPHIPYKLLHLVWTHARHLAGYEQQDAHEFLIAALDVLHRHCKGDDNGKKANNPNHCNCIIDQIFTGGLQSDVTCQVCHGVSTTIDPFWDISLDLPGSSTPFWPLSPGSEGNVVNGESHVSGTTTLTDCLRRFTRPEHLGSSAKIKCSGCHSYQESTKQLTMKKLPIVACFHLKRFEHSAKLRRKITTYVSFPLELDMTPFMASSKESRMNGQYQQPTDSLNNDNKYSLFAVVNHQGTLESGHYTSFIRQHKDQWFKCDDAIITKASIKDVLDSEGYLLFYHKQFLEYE
Outline: as §1

USP24 = USP24 (UniProt Q9UPU5)
Outline: as §1

USP25 = molecular target: T3, USP25 (UniProt Q9UHP3)
T3 sequence (whole entry): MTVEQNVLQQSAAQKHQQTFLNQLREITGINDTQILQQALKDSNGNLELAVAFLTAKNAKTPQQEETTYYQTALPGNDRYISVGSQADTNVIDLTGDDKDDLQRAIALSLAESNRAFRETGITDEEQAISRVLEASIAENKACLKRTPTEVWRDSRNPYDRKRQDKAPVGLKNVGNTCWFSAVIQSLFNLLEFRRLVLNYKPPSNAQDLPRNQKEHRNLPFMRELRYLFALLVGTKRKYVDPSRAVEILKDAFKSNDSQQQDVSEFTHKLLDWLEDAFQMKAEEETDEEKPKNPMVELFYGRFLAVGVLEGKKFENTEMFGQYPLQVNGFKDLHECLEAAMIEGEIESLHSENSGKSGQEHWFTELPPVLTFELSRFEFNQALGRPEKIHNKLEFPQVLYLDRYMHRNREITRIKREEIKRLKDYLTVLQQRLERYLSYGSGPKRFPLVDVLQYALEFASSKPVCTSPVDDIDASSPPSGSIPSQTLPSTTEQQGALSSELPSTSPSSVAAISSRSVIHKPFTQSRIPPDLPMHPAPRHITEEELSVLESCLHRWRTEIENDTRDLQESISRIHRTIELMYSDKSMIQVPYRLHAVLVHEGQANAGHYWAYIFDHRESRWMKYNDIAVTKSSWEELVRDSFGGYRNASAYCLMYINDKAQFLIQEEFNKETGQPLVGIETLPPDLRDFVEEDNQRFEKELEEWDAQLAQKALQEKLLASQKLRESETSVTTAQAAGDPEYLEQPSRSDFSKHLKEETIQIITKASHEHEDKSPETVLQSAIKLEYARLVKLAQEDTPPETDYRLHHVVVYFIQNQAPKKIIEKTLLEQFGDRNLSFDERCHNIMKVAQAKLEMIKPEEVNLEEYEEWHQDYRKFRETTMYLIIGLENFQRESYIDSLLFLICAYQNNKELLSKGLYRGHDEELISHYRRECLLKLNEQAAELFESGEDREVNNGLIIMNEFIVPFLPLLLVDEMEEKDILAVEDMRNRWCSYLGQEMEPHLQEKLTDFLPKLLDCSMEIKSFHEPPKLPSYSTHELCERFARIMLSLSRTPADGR
Outline: as §1

USP28 = molecular target: T4, USP28 (UniProt Q96RU2)
T4 sequence (whole entry): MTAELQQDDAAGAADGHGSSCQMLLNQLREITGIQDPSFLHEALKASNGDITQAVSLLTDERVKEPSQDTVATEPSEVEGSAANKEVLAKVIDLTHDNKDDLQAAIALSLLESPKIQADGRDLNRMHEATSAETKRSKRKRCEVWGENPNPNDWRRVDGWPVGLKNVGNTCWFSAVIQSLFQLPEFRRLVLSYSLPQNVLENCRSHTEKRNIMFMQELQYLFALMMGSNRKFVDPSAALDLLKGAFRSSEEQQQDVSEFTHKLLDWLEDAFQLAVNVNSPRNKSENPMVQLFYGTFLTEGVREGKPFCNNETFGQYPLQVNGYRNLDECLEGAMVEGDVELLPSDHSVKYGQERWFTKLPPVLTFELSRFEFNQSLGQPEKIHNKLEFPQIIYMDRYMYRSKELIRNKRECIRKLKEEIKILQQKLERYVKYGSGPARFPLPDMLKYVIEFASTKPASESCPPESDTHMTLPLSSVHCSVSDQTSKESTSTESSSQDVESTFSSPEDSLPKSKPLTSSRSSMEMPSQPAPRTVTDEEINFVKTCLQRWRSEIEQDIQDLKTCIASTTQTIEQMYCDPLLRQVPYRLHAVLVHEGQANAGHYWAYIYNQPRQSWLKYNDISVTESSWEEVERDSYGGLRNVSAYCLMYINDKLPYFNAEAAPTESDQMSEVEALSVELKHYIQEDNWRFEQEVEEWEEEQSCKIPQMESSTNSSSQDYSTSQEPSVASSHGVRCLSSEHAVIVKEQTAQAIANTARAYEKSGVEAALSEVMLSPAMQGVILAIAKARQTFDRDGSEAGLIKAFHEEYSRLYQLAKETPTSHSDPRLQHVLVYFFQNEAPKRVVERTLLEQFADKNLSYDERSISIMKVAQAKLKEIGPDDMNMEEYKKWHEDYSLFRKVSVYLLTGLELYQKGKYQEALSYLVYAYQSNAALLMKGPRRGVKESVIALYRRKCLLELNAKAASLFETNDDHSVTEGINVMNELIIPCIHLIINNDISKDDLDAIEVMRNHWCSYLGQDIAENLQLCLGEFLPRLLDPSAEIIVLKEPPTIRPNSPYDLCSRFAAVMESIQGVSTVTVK
Outline: as §1

Measured: log2 ratio of Biotin-Ahx-Ub-VS probe labelling

Sequence of USP24 (Q9UPU5 whole entry): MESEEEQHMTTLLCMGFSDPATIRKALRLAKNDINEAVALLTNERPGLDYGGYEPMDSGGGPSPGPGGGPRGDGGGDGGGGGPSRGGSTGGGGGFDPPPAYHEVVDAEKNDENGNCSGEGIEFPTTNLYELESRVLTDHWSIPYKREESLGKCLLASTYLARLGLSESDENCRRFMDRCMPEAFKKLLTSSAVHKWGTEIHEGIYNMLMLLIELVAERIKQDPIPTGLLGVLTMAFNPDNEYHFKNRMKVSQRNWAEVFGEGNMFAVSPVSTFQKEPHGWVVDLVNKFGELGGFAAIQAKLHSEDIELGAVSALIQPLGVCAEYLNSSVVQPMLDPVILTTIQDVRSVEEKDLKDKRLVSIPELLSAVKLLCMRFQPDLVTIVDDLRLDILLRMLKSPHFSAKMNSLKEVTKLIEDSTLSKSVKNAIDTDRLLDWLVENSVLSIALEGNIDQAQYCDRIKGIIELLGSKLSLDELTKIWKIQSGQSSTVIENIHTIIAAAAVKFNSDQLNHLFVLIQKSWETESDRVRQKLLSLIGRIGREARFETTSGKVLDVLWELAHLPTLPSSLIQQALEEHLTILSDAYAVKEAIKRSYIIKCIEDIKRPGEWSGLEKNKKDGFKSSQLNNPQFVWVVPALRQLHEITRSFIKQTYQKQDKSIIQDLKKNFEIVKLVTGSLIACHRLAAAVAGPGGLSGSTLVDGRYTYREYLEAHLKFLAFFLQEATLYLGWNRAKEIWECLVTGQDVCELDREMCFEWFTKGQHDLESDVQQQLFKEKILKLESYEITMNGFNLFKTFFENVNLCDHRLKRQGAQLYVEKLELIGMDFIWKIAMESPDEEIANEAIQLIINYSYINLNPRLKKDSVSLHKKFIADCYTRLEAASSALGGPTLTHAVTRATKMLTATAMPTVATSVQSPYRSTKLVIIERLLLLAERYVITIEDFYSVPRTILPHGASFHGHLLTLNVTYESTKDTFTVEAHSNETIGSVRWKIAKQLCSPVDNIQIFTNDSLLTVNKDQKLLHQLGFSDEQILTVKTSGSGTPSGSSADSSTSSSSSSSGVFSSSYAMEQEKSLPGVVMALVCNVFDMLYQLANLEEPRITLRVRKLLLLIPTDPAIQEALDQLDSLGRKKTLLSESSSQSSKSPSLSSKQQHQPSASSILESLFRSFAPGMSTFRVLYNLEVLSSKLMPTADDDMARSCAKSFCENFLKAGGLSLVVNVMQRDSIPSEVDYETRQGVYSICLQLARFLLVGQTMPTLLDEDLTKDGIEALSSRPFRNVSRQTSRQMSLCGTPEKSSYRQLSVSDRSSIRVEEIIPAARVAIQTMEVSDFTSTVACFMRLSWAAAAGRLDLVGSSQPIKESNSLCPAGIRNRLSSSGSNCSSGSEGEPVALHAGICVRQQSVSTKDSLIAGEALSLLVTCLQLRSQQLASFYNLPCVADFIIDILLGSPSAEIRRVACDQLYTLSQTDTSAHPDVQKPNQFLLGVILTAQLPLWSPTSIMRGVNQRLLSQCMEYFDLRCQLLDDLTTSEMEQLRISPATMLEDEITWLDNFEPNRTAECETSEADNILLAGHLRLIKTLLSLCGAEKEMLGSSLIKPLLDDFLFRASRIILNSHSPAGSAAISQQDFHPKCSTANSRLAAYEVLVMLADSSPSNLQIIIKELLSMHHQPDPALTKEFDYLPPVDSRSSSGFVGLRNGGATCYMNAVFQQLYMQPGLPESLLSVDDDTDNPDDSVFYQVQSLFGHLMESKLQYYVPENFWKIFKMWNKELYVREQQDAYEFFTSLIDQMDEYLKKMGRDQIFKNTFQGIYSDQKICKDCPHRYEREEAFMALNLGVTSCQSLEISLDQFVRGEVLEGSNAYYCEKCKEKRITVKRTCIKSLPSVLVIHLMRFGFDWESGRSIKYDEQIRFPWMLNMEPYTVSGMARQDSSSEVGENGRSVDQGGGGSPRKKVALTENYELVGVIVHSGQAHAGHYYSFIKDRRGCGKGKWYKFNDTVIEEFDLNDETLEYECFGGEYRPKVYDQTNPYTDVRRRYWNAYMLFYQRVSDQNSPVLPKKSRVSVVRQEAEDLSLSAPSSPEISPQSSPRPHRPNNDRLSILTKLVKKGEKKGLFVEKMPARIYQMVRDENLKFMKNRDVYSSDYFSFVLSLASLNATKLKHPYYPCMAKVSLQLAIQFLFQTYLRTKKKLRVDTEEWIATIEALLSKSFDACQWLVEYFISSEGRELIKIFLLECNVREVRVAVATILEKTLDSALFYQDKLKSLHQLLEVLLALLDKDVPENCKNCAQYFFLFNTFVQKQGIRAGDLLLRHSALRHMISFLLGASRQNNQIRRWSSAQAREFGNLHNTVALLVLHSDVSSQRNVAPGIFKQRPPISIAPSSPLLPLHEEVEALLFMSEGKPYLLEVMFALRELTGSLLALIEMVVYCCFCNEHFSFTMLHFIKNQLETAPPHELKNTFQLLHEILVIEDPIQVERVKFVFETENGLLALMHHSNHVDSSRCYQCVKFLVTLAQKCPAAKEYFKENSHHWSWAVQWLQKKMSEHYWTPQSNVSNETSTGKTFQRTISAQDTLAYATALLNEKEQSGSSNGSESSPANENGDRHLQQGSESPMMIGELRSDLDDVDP

O=C(CCl)Nc1cccc2ncccc12
inactive: USP19 -0.114 | USP22 0.19 | USP24 -0.136 | USP25 -0.527 | USP28 -0.917

— the supplement of paper PMC11732987, “Enantioselective OTUD7B fragment discovery through chemoproteomics screening and high-throughput optimisation” (Communications Chemistry, 2025)
